# The campaign covered roughly 400,000 compounds. About 5,500 (1.4%) were called active. Not shown: some 9% with an inconclusive outcome. The sample as a whole holds a higher share of actives than the screen did. Unmarked numbers belong to inactive results. Calls follow the shape of the dose curve; as a rule, active = well fitted cell-killing curve with a large enough effect; inconclusive = small, poorly fitted or top-dose-only effect, or effect the other way; inactive = flat fitted curve, though single readings scatter.
# Assay: qHTS assay for MDR1-selective chemotherapeutics: Primary screen using the parental adenocarcinoma cell KB-3-1; also: nearly all actives have a fitted effect of over 60% in size
# Conditions: KB-3-1 viability, CellTiter-Glo ATP luminescence, 72 h; series mostly up to 46.1 µM; activity change, negative = cytotoxic: at the top concentration
# Method in brief: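 Screening of KB-3-1 cells (DMEM, 10% FBS, phenol-red free) ran from lowest to highest compound concentration; after 72 h at 37 °C viability was read luminescently and curves fitted.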
# % is scaled to controls: 0 for no effect and ±100 for the full control effect; potency is read from the fitted curve at half-maximal effect.
Compound,"activity change, negative = cytotoxic",Potency
Cc1ccc2oc(C(=O)Nc3ccc(S(=O)(=O)N4CCCCCC4)cc3)cc(=O)c2c1,25.6%,–
COc1ccccc1CNC(=O)CCn1c(=O)c2ccccc2n(CC(=O)Nc2ccc(Br)cc2F)c1=O,-26.4%,–
O=C(c1ccc(Br)cc1)N(Cc1cccs1)c1ccc(F)cc1,1.61%,–
CC1CN(C(=O)N2CCC(C(=O)NCc3cccs3)CC2)c2ccccc2O1 (stereo unspecified),0.156%,–
O=C(Nc1ccc(S(=O)(=O)N2CCc3ccccc3C2)cc1)c1ccccc1,–,18.4 µM (active)
O=C(Nc1ccccc1Cl)/C(Cl)=C(\Cl)S(=O)c1ccccc1 (stereo unspecified),–,6.51 µM (active)
CCC(=O)Nc1cccc(-c2nc3cc(C)ccc3o2)c1,-5.02%,–
O=C(Nc1nnc(Cc2ccc(Cl)cc2)s1)c1ccncc1,4.01%,–
CCN(CCCNC(=O)c1cc2c(=O)n(CC)c3ccccc3c2s1)Cc1ccccc1,-19.2%,–
Cc1ccc(C)c(OCC(=O)Nc2sc3c(c2C#N)CCCC3)c1C,-13.9%,–
Cn1cc(S(=O)(=O)N2CCCCCC2)cc1C(=O)N1CCN(c2ccc(F)cc2)CC1,-0.904%,–
Cc1ccc(CNC(=O)CSC2=Nc3ccccc3C3=NC(C)C(=O)N23)cc1 (stereo unspecified),2.68%,–
COc1ccccc1N1CCN(C(=O)c2cc(=O)c3cc(C)cc(C)c3o2)CC1,–,0.206 µM (active)
CCOC(=O)c1ccc(NC(=O)CCn2cnnn2)cc1,8.4%,–
CCOC(=O)c1cc2ccccc2n1CC(=O)c1ccccc1,16.5%,–
CCOC(=O)C1CCN(c2csc3ccc(C)cc3c2=O)CC1,1.53%,–
CN(C)c1ccc(C=Nc2ccc(/C=C/c3ccnc4ccccc34)cc2)cc1,-14.7%,–
CN(C(=N)N)c1ccc(/C=C2\C=Cc3ccccc32)cc1,-3.23%,–
CC1=C(C(=O)Nc2ccccc2Cl)C(c2cccs2)n2ncnc2N1 (stereo unspecified),-2.1%,–
CC1(C)N=C(N)NC(Nc2ccc(Cl)cc2)=N1,-13.3%,–
COc1ccc(C2CC(=O)Nc3c2c(=O)nc2c(C)cccn32)cc1OC (stereo unspecified),-2.5%,–
Cc1cccc(NC(=O)N2CCN(C)c3ncccc32)c1C,0.477%,–
Cc1ccc(F)cc1S(=O)(=O)N1CCC(c2nc3ccccc3s2)CC1,-27.5%,–
NC(=O)C1CCN(c2ncc(-c3ccc(Cl)cc3)s2)CC1,-4.4%,–
O=[N+]([O-])c1ccc(C=Nc2ccc(Cl)cc2Cl)s1,–,16.4 µM (active)
CCOC(=O)c1cccc(NC(=O)Cn2cnc3nc4c(cc3c2=O)CCCC4)c1,8.88%,–

Compound,"activity change, negative = cytotoxic",Potency
O=C(Cn1c(=O)n(Cc2ccccc2)c(=O)c2sc3ccccc3c21)Nc1ccccc1F,-3.72%,–
Cc1ccc(Cc2nc3ccccc3nc2SCC(=O)Nc2cccc(C(F)(F)F)c2)cc1,-20.9%,–
CCOc1ccc(-n2c(O)c(/C=N/Nc3nc(C)cc(C)n3)c3ccccc3c2=O)cc1,–,20.6 µM (active)
CCc1cccc(C)c1NS(=O)(=O)c1cc(Br)cnc1N,3.61%,–
Cc1cc(=O)n(CC(=O)Nc2cccc([N+](=O)[O-])c2)c(-n2nc(C)cc2C)n1,-14.3%,–
Cc1ccc(-c2cc(=O)c3ccc(F)cc3[nH]2)cc1,0%,–
COc1ccccc1N1CCN(C(=O)c2cn(-c3ccccc3)nc2-c2cccnc2)CC1,-3.96%,–
Cn1nc(C(F)(F)F)c(C(=O)Nc2cccc(C(F)(F)F)c2)c1SCc1ccc(Cl)cc1,–,16.4 µM (active)
COc1ccc2c(C)c(CCC(=O)NCc3ccc(OC)c(OC)c3)c(=O)oc2c1,-17.9%,–
COc1cccc(CNC(=O)C2CCN(S(=O)(=O)c3ccc4c(ccn4C)c3)CC2)c1,6.47%,–
CCCN1CCc2nc(N3CCN(C)CC3)ncc2C1,0.109%,–
CN(C)c1ccc(CSc2ccccc2)cc1,-1.01%,–
O=C(CCC(=O)N1CC2CCCN2c2ccccc21)NCc1ccccc1Cl (stereo unspecified),-1.48%,–
COc1cc(/C=C2\Oc3ccc(C#Cc4ccc(O)cc4)cc3C2=O)cc(OC)c1,–,16.4 µM (active)
CCc1ccc(NC(=O)c2cc(S(=O)(=O)NC3CCCCCC3)ccc2F)cc1,-5.14%,–
NS(=O)(=O)c1ccc(CNC(=O)c2cnccn2)cc1,3.21%,–
CCn1c(C(O)c2cc(OC)ccc2OC)nc2ccccc21 (stereo unspecified),11.1%,–
Cc1ccc(N2CCN(C(=S)Nc3cc(C)ccn3)CC2)cc1,31.7%,–
CCN(CC)CCNC(=O)c1ccc(NS(=O)(=O)c2ccc3c(c2)OCCO3)cc1,2.07%,–
Cn1c(C(=O)N2CCC(C(=O)N3CCN(c4ccccc4)CC3)CC2)cc2sccc21,-16.4%,–
COc1ccc(-c2nnc(SCC(=O)Nc3ccccc3C)o2)cc1OC,-8.33%,–
COc1ccc(N2CCN(C(=O)C3CCCN(C(=O)c4cc5sccc5n4C)C3)CC2)cc1 (stereo unspecified),-12.9%,–
C/C(CC(=O)NCc1ccc(Cl)cc1)=N\NC(=O)COc1ccc(C)cc1Br,–,5.17 µM (active)
O=C(NCCC1CCCCN1S(=O)(=O)c1cccs1)C(=O)Nc1ccc(F)cc1F (stereo unspecified),–,23.1 µM (active)
CC[C@]1(O)C[C@@H]2CN(CCc3c([nH]c4ccccc34)[C@@](C(=O)OC)(c3cc4c(cc3OC)N(C)[C@H]3[C@@](O)(C(=O)OC)[C@H](OC(C)=O)[C@]5(CC)C=CCN6CC[C@]43[C@@H]65)C2)C1,–,0.164 µM (active)
CCOC(=O)N1CCN(S(=O)(=O)c2ccc(Br)cc2)CC1,-25.8%,–

Compound,"activity change, negative = cytotoxic",Potency
CC(C)Cn1c(-c2ccc(S(=O)(=O)N3CCOCC3)cc2)csc1=Nc1cc(Cl)ccc1Cl,3.37%,–
CS(=O)c1ccc(/C=C2\C=Cc3ccccc32)cc1 (stereo unspecified),32.2%,–
Nc1cc(N2CCCCCC2)c2nonc2c1[N+](=O)[O-],–,11.6 µM (active)
CC1CN(C(=O)N2CCC(C(=O)NCc3ccco3)CC2)c2cc(Cl)ccc2O1 (stereo unspecified),-3.94%,–
CN(C(=O)CSc1nc2ccccc2n1Cc1ccccc1C#N)c1ccccc1,1.02%,–
O=C1CC(c2ccc(F)cc2F)c2cc3c(cc2N1)OCO3 (stereo unspecified),-20.2%,–
O=C(NCCCN1CCOCC1)c1cn(-c2ccccc2)nc1-c1ccc(F)cc1,2.18%,–
COc1ccc(CNc2nc(NCc3ccc(OC)cc3)c3ncn(C4CCCC4)c3n2)cc1,–,6.51 µM (active)
CSc1ccc(CCNC(=O)c2ccc3c(c2)nc2n3CCOC2)cc1,-7.69%,–
Cc1cc(C)nc(NS(=O)(=O)c2ccc(NC(=O)c3cc(=O)c4ccc(C)c(C)c4o3)cc2)n1,-0.0966%,–
COc1cc(/C=N/O)cc(Br)c1OCc1cccc(Cl)c1,–,14.6 µM (active)
O=C(CCC1N=C2c3ccccc3N=C(SCc3ccccc3F)N2C1=O)NCCc1ccccc1 (stereo unspecified),-0.17%,–
CCc1cccc(NC(=O)CN(C)S(=O)(=O)c2ccc3[nH]c4c(c3c2)CCCC4)c1,-20.9%,–
Oc1ccc(Br)cc1C1C=C(c2ccc3c(c2)OCO3)NC(c2ccc(Cl)cc2)N1 (stereo unspecified),-20.8%,–
Cc1cccc(CSc2nc3ccncc3n2Cc2ccc(C(=O)O)cc2)c1,2.92%,–
COC(=O)C1(C)NC(c2ccc(C)cc2)C2C(=O)N(c3ccc(F)cc3)C(=O)C21 (stereo unspecified),-1.4%,–
Cc1ccc(NC(=O)Nc2sc3nc4n(c(=O)c3c2C)CCC(C)CC4)c(Cl)c1 (stereo unspecified),-1.46%,–
CCc1nn(CC(=O)N2CCN(c3ccc(Cl)cc3)CC2)c(=O)c2cc3occc3n12,-3.22%,–
O=C(N/N=C/c1ccc(Cl)c(Cl)c1)c1ccc2nc[nH]c2c1,–,18.4 µM (active)
CCN(CC)c1ccc(NS(=O)(=O)c2cc(-c3cc(C)no3)ccc2C)c(C)c1,-19.5%,–
CCOC(=O)c1c(C)oc2nc(C)nc(Nc3ccc(CC)cc3)c12,1.97%,–
Cc1nc2ccccc2c(=O)n1-c1ccc(NS(=O)(=O)c2ccc(F)cc2F)cc1,-2.73%,–
COc1ccc2c(c1)c(=Cc1ccc(N(C)C)cc1)c1cc(-c3ccccc3)[n+](C)n12,–,3.66 µM (active)
Cc1cc(C)c(C(=O)CSc2nc(C)cc(=O)[nH]2)c(C)c1,-6.29%,–
CC(C)(C)c1cc(C(=O)NN)n(Cc2ccc(Cl)cc2Cl)n1,4.9%,–
COc1ccccc1-c1noc(-c2ccc(NCc3ccccc3)c([N+](=O)[O-])c2)n1,-1.17%,–

Compound,"activity change, negative = cytotoxic",Potency
CNC(=O)C[C@H]1C(=O)N(c2ccc(OC)cc2)C[C@@H]1Cc1ccccc1,-1.07%,–
Brc1ccccc1/C=N/Nc1nc2ccccc2o1,-9.64%,–
CCN(CC)S(=O)(=O)c1ccc(N2CCCC2)c(NC(=O)c2ccc([N+](=O)[O-])o2)c1,–,6.51 µM (active)
Cc1ccc(CNC(=O)COc2ccc3c(c2)CCC3)cc1,22.2%,–
C=CCNC(=O)c1ccc2nc(-c3ccco3)c(-c3ccco3)nc2c1,2.54%,–
COc1ccc(N2CCN(C(=O)COc3ccc4c(C)cc(=O)oc4c3)CC2)cc1,14.4%,–
COc1ccc2c(c1)c(N1CCCC1=O)c(C(=O)Nc1ccccc1C(F)(F)F)n2C,3.33%,–
Cn1c2ccccc2c(=O)c2c(=O)n(Cc3ccco3)c(COc3ccccc3)nc21,–,7.31 µM (active)
Cc1ccc(NC2=C(c3ccc(C(F)(F)F)cc3)C(=O)c3ccccc32)cc1F,-2.28%,–
O=C(COC(=O)c1ccccc1OCCOc1ccccc1)Nc1cccc(Br)c1,0%,–
CCN(CC)CCNc1ncnc2c1cnn2-c1cc(Cl)ccc1C,-5.85%,–
O=C(CSc1nc(-c2cccc(F)c2)[nH]c1-c1ccccc1)Nc1ccc2c(c1)OCO2,1.92%,–
Cc1ccc(C(=O)Nc2ncccc2C)cc1S(=O)(=O)N1CCOCC1,0.196%,–
O=C(/C=C/c1ccccc1)N1CCN(Cc2cc(=O)n3nc(-c4ccccc4F)sc3n2)CC1,-7.72%,–
COc1cccc(C(=O)Nc2ccc(N3CCN(C(=O)c4ccco4)CC3)cc2)c1,–,4.61 µM (active)
CCOc1ccc(CCNC(=O)c2ccc3c(c2)sc2nc(-c4ccc(F)cc4)cn23)cc1OCC,-10.9%,–
CCC1CCCCN1C(=O)Cn1c(=O)n(CCCCCC(=O)NCc2ccccc2)c(=O)c2sccc21 (stereo unspecified),14.4%,–
COc1ccccc1OCCCn1c(-c2ccc(Cl)cc2)nc2ccccc2c1=O,1.77%,–
COc1cccc(NC(=O)Nc2ccc3c(c2)N(C)C(=O)c2ccccc2S3)c1,-10.8%,–
CCOC(=O)c1c(-c2cccc(C)c2)csc1NC(=O)c1c(-c2ccccc2)noc1C,–,5.17 µM (active)
CCCCCCCCn1c2c(c(=N)c3c1CCC3)CCCC2,–,0.411 µM (active)
O=C(NNC(=O)c1ccccc1O)c1ccccc1O,–,2.59 µM (active)
COc1ccccc1N1CCN(C(=O)c2ccc(NC3=NC4CS(=O)(=O)CC4S3)cc2)CC1 (stereo unspecified),0%,–

# Source: PubChem BioAssay AID1347075 (National Center for Advancing Translational Sciences (NCATS), 2019)
